Measured values reported in a collection of fitness landscapes (doi:10.1016/j.celrep.2020.107928).
Over roughly 81,000 sequences, “one-hybrid fitness for binding NBS DNA” has its median near -0.1; the highest 2% begin near 0.36. Many of the other results were omitted from the sample, so the highest values are more common in it than they were.

B1: Caulobacter ParB omega fusion; a variant is named by its letters at X, in order, B8GW30 (parent)
chain: MESVVVGEPGMSEGRRGLGRGLSALLGEVDAAPAQAPGEQLGGSREAPIEILQRNPDQPRRTFREEDLEDLSNSIREKGVLQPILVRPSPDTAGEYQIVAGERAWRAAQRAGLKTVPIMVRELDDLAVLEIGIIENVQRADLNVLEEALSYKVLMEKFERTQENIAQTIGKSXSHVANXMRLLXLPDEVQSYLVSGELTAXHARAIAAAADPVALAKQIIEGGLSVRETEALARKAPNLSAGKSKGGRPPRVKDTDTQALESDLSSVLGLDVSIDHRGSTGTLTITYATLEQLDDLCNRLTRGI

Variants of: B1
Assay: one-hybrid fitness for binding NBS DNA (the Noc-binding site; scaled: cognate 1, non-cognate 0); higher = stronger binding
Conditions: with NBS DNA site
In short: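 Selection: bacterial one-hybrid in E. coli USO, HIS3 reporter with the site 19 bp from the promoter, 48 hours at 37°C on M9-minus-histidine plus 0.1 mM IPTG and 5 mM 3-AT. Libraries were Caulobacter ParB with four randomised specificity codons, sequenced on Illumina before and after selection. Fitness is the rescaled log change in variant-to-wild-type read ratio, anchored to the cognate and non-cognate sites.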

Variant | one-hybrid fitness for binding NBS DNA
TSKG | ≤ 0.2
PRAV | ≤ 0.2
TDDT | ≤ 0.2
IQLF | ≤ 0.2
LTEG | ≤ 0.2
QNKR | 0.504
QNYR | 0.203
QNKN | ≤ 0.2
QNDR | ≤ 0.2
QNVR | ≤ 0.2
QNRR | 0.439
MEGC | ≤ 0.2
QSHA | 0.275
QIHA | 0.201
QCHA | 0.422
QPHA | ≤ 0.2
QRHA | 0.629
QKHA | 0.28
ADPD | ≤ 0.2
TEMV | ≤ 0.2
FTMS | ≤ 0.2
MEGT | ≤ 0.2
APSI | ≤ 0.2
RVGD | ≤ 0.2
RVGN | ≤ 0.2

Variant | one-hybrid fitness for binding NBS DNA
RVGP | ≤ 0.2
RVGM | ≤ 0.2
RVGF | ≤ 0.2
RVGT | 0.491
RVGH | ≤ 0.2
RVGR | 0.491
RVGS | 0.463
AKNC | ≤ 0.2
RDQV | ≤ 0.2
QMHW | ≤ 0.2
MIEP | ≤ 0.2
EVLS | ≤ 0.2
MMLC | ≤ 0.2
CVFT | ≤ 0.2
HSNA | ≤ 0.2
QYIS | 0.202
QYRS | 0.644
QYDH | ≤ 0.2
QYRP | 0.216
QYYH | ≤ 0.2
QYYS | 0.312
QYRH | 0.541
QYRD | ≤ 0.2
QYRN | 0.38
GEPE | ≤ 0.2

Variant | one-hybrid fitness for binding NBS DNA
HWPK | ≤ 0.2
GQSC | ≤ 0.2
RFKM | ≤ 0.2
AIRM | ≤ 0.2
RCKS | 0.612
RHKS | 0.57
RPKS | ≤ 0.2
RCKD | ≤ 0.2
RFKN | ≤ 0.2
RLKD | ≤ 0.2
RFKH | ≤ 0.2
RLKS | 0.554
RFKS | 0.444
RHKP | ≤ 0.2
RLKN | ≤ 0.2
RHKN | 0.205
TSAW | ≤ 0.2
RVSW | ≤ 0.2
DRFC | ≤ 0.2
SYSC | ≤ 0.2
PYQW | ≤ 0.2
SPAY | ≤ 0.2
KNRG | ≤ 0.2
RIVS | ≤ 0.2
RAVS | 0.239

Variant | one-hybrid fitness for binding NBS DNA
RAKH | 0.36
RIKP | ≤ 0.2
RSKD | ≤ 0.2
RSKS | 0.567
RIKS | 0.499
RAKS | 0.571
RSVS | 0.285
HGYR | ≤ 0.2
STVP | ≤ 0.2
PRHI | ≤ 0.2
VTRH | ≤ 0.2
QTNL | 0.214
RMAT | 0.426
RSAN | ≤ 0.2
RIAT | 0.376
RSAT | 0.414
RDAT | ≤ 0.2
RLFT | 0.238
RIFT | ≤ 0.2
RMFT | 0.261
RLAD | ≤ 0.2
RMAP | ≤ 0.2
RIAD | ≤ 0.2
RLAT | 0.423
LYNV | ≤ 0.2
